According to PubChem BioAssay AID1159580 (chemical genetic matrix, 2015):
Hit rate of the full screen: of about 5,500 compounds, about 2,000 (36%) were called active. Roughly 18% stayed inconclusive and do not appear here. Cut-off read from the data, not from the text of the source: active = normalized growth mostly below about 0.91 (no sharp cut-off); inconclusive = no clear call, values can overlap the other calls; inactive = mostly above about 0.92. Some of the results follow.

Test: chemical genetic growth profiling, strain panel (AID 1159580);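 note: tested at 20 µM; growth read once vehicle control cultures reached saturation at 30 °C; 1 = growth at the plate median or of vehicle wells; lower values mean less growth of the strain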
Details: growth OD

Measured: normalized growth

CC(=O)OCC(=O)[C@@]1(O)CCC2C3C[C@H](C)C4=CC(=O)C=CC4(C)C3[C@@H](O)CC21C (some centres not stated)
inactive: S. cerevisiae deletion strains, locus YJR075W, strain HOC1, stronger effect = lower value 1.01 | S. cerevisiae deletion strains, locus YKL009W, strain mrt4, stronger effect = lower value 1.01 | S. cerevisiae deletion strains, locus YKL068W, stronger effect = lower value 1.02 | S. cerevisiae deletion strains, locus YKL085W, strain MDH1 (second series), stronger effect = lower value 0.995 | S. cerevisiae deletion strains, locus YKL085W, strain MDH1, stronger effect = lower value 0.995 | S. cerevisiae deletion strains, locus YKL160W, strain elf1, stronger effect = lower value 1.03 | S. cerevisiae deletion strains, locus YKL190W, strain CNB1, stronger effect = lower value 1 | S. cerevisiae deletion strains, locus YKR001C, strain vps1, stronger effect = lower value 0.997 | S. cerevisiae deletion strains, locus YKR026C, strain gcn3, stronger effect = lower value 1.01 | S. cerevisiae deletion strains, locus YKR091W, strain srl3, stronger effect = lower value 1.01 | S. cerevisiae deletion strains, locus YLL001W, strain dnm1, stronger effect = lower value 0.999 | S. cerevisiae deletion strains, locus YLL026W, stronger effect = lower value 1.01 | S. cerevisiae deletion strains, locus YLL041C, strain sdh2, stronger effect = lower value 1.01 | S. cerevisiae deletion strains, locus YLR027C, strain aat2, stronger effect = lower value 1.01 | S. cerevisiae deletion strains, locus YLR039C, strain RIC1, stronger effect = lower value 1.02 | S. cerevisiae deletion strains, locus YLR058C, strain SHM2, stronger effect = lower value 1.01 | S. cerevisiae deletion strains, locus YLR102C, strain apc9, stronger effect = lower value 1.01 | S. cerevisiae deletion strains, locus YLR113W, strain HOG1, stronger effect = lower value 1.02 | S. cerevisiae deletion strains, locus YLR221C, strain rsa3, stronger effect = lower value 0.997 | S. cerevisiae deletion strains, locus YLR258W, strain gsy2, stronger effect = lower value 1.03 | S. cerevisiae deletion strains, locus YLR262C, strain YPT6 (second series), stronger effect = lower value 1.03 | S. cerevisiae deletion strains, locus YLR262C, strain YPT6, stronger effect = lower value 1.01 | S. cerevisiae deletion strains, locus YLR268W, strain sec22, stronger effect = lower value 0.987 | S. cerevisiae deletion strains, locus YLR320W, strain mms22, stronger effect = lower value 1.01 | S. cerevisiae deletion strains, locus YLR330W, strain CHS5, stronger effect = lower value 1.01 | S. cerevisiae deletion strains, locus YLR342W, strain FKS1 (second series), stronger effect = lower value 1.03 | S. cerevisiae deletion strains, locus YLR342W, strain FKS1, stronger effect = lower value 1.02 | S. cerevisiae deletion strains, locus YLR357W, strain rsc2, stronger effect = lower value 1.03 | S. cerevisiae deletion strains, locus YLR370C, strain arc18, stronger effect = lower value 1.01 | S. cerevisiae deletion strains, locus YLR371W, strain rom2, stronger effect = lower value 1 | S. cerevisiae deletion strains, locus YLR384C, strain iki3, stronger effect = lower value 0.999 | S. cerevisiae deletion strains, locus YLR418C, strain cdc73, stronger effect = lower value 0.974 | S. cerevisiae deletion strains, locus YML016C, strain PPZ1, stronger effect = lower value 1 | S. cerevisiae deletion strains, locus YML032C, strain rad52, stronger effect = lower value 1.02 | S. cerevisiae deletion strains, locus YML120C, strain ndi1, stronger effect = lower value 1.02 | S. cerevisiae deletion strains, locus YML124C, strain tub3, stronger effect = lower value 1 | S. cerevisiae deletion strains, locus YMR058W, strain fet3, stronger effect = lower value 1.02 | S. cerevisiae deletion strains, locus YMR078C, strain ctf18, stronger effect = lower value 1 | S. cerevisiae deletion strains, locus YMR125W, strain sto1, stronger effect = lower value 1.04 | S. cerevisiae deletion strains, locus YMR129W, stronger effect = lower value 1.01 | S. cerevisiae deletion strains, locus YMR205C, strain PFK2, stronger effect = lower value 1.02 | S. cerevisiae deletion strains, locus YMR223W, strain ubp8, stronger effect = lower value 1.01 | S. cerevisiae deletion strains, locus YMR231W, strain pep5, stronger effect = lower value 1.02 | S. cerevisiae deletion strains, locus YMR263W, strain SAP30, stronger effect = lower value 1 | S. cerevisiae deletion strains, locus YMR307W, strain GAS1, stronger effect = lower value 1.03 | S. cerevisiae deletion strains, locus YNL067W, strain RPL9B, stronger effect = lower value 0.996 | S. cerevisiae deletion strains, locus YNL071W, strain lat1, stronger effect = lower value 1.01 | S. cerevisiae deletion strains, locus YNL128W, strain TEP1, stronger effect = lower value 1.01 | S. cerevisiae deletion strains, locus YNL153C, strain GIM3, stronger effect = lower value 0.998 | S. cerevisiae deletion strains, locus YNL183C, strain NPR1, stronger effect = lower value 0.962 | S. cerevisiae deletion strains, locus YNL209W, strain ssb2, stronger effect = lower value 1 | S. cerevisiae deletion strains, locus YNL233W, strain BNI4, stronger effect = lower value 1.01 | S. cerevisiae deletion strains, locus YNL248C, strain rpa49, stronger effect = lower value 1.02 | S. cerevisiae deletion strains, locus YNL250W, strain rad50, stronger effect = lower value 1 | S. cerevisiae deletion strains, locus YNL271C, strain bni1, stronger effect = lower value 1 | S. cerevisiae deletion strains, locus YNL298W, strain CLA4, stronger effect = lower value 1.01 | S. cerevisiae deletion strains, locus YNL307C, strain MCK1, stronger effect = lower value 1.01 | S. cerevisiae deletion strains, locus YNL322C, strain KRE1 (second series), stronger effect = lower value 1 | S. cerevisiae deletion strains, locus YNL322C, strain KRE1, stronger effect = lower value 1 | S. cerevisiae deletion strains, locus YNR049C, strain mso1, stronger effect = lower value 1.02 | S. cerevisiae deletion strains, locus YNR052C, strain pop2, stronger effect = lower value 1 | S. cerevisiae deletion strains, locus YOL006C, strain TOP1, stronger effect = lower value 1.01 | S. cerevisiae deletion strains, locus YOL012C, strain htz1 1.08 | S. cerevisiae deletion strains, locus YOL147C, strain pex11, stronger effect = lower value 1 | S. cerevisiae deletion strains, locus YOR001W, strain rrp6, stronger effect = lower value 0.988 | S. cerevisiae deletion strains, locus YOR061W, strain CKA2, stronger effect = lower value 1 | S. cerevisiae deletion strains, locus YOR069W, strain VPS5, stronger effect = lower value 1.01 | S. cerevisiae deletion strains, locus YOR070C, strain gyp1, stronger effect = lower value 1.02 | S. cerevisiae deletion strains, locus YOR080W, strain dia2, stronger effect = lower value 1.06 | S. cerevisiae deletion strains, locus YOR083W, strain WHI5, stronger effect = lower value 1.02 | S. cerevisiae deletion strains, locus YOR106W, strain vam3, stronger effect = lower value 1.01 | S. cerevisiae deletion strains, locus YOR136W, strain idh2, stronger effect = lower value 1.01 | S. cerevisiae deletion strains, locus YOR144C, strain elg1, stronger effect = lower value 1.01 | S. cerevisiae deletion strains, locus YOR184W, strain ser1, stronger effect = lower value 1.01 | S. cerevisiae deletion strains, locus YOR231W, strain MKK1, stronger effect = lower value 1.02 | S. cerevisiae deletion strains, locus YOR265W, strain rbl2, stronger effect = lower value 1.01 | S. cerevisiae deletion strains, locus YOR270C, strain vph1, stronger effect = lower value 0.982 | S. cerevisiae deletion strains, locus YOR290C, strain snf2, stronger effect = lower value 1.03 | S. cerevisiae deletion strains, locus YOR316C, strain cot1, stronger effect = lower value 1 | S. cerevisiae deletion strains, locus YPL051W, strain arl3, stronger effect = lower value 1.03 | S. cerevisiae deletion strains, locus YPL055C, strain LGE1, stronger effect = lower value 0.999 | S. cerevisiae deletion strains, locus YPL078C, strain atp4, stronger effect = lower value 1.03 | S. cerevisiae deletion strains, locus YPL106C, strain sse1, stronger effect = lower value 1.04 | S. cerevisiae deletion strains, locus YPL240C, strain hsp82, stronger effect = lower value 0.994 | S. cerevisiae deletion strains, locus YPL241C, strain CIN2, stronger effect = lower value 1.01 | S. cerevisiae deletion strains, locus YPL256C, strain CLN2, stronger effect = lower value 1.01 | S. cerevisiae deletion strains, locus YPR119W, strain clb2, stronger effect = lower value 1.01 | S. cerevisiae deletion strains, locus YPR141C, strain kar3, stronger effect = lower value 1.01 | S. cerevisiae deletion strains, locus YPR163C, strain tif3, stronger effect = lower value 1.01 | S. cerevisiae deletion strains, locus YPR167C, strain met16, stronger effect = lower value 0.995 | S. cerevisiae deletion strains, strain wtn01, stronger effect = lower value 1.01 | S. cerevisiae strains, strain wild type, stronger effect = lower value 1
